Measurements: PubChem BioAssay AID623908 (Johns Hopkins Ion Channel Center, 2012)
About 1,500 (60%) of roughly 2,500 compounds were called active.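 Rule for the calls: active = duplicate-averaged ratio beyond 3 SD from buffer wells, up or down, though filed actives are nearly all decreases; inactive = the rest.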 So high a share suggests a set chosen from earlier hits. A selection follows.

Assay: membrane potential response in parental HEK293 cells, counter-screen for CHT activator project, cell-based, membrane potential dye (AID 623908)
Conditions: parental HEK293, membrane potential dye fluorescence (FDSS); at 10 µM; measured after EC20 choline addition

Structure (SMILES) | ratio readout change
Clc1ccc(COn2c(-c3ccc(Cl)cc3Cl)nc3ncccc32)cc1 | inactive
C[C@H]1CCC(=O)N([C@H](CSc2ccccc2)Cc2ccccc2)CC1 | inactive
COc1ccc(Nc2cc(C)nc(-n3nc(C)cc3C)n2)cc1 | inactive
C=CCNc1nnc(C)c2ccccc12 | -50.7 (active)
CCn1c(/C=C/Nc2ccccc2)[n+](CC)c2ccc(C(=O)OCC(F)(F)F)cc21 | -82.7 (active)
CC(=O)c1ccccc1OCc1ccc(C(=O)c2ccccc2)cc1 | inactive
CC(Nc1nc(N2CCN(CCO)CC2)nc2ccccc12)c1ccccc1 (stereo not drawn) | -58.8 (active)
Cn1c(=NC(=O)c2cnccn2)sc2ccccc21 | -49.1 (active)
CCN1C(=NCCc2cccnc2)N[C@@H](c2ccccc2)[C@H](C(=O)OC)[C@H]1C | inactive
CN(C)/C=C/C(=O)c1cnc2sccn2c1=O | -39.9 (active)
Cc1c(CCOC(=O)CC23CC4CC(CC(C)(C4)C2)C3)sc[n+]1Cc1ccc([N+](=O)[O-])cc1 | -47 (active)
CCOc1ccc(C2c3[nH]c4ccccc4c3CCN2Cc2cccn2-c2ncccn2)cc1 (stereo not drawn) | inactive
O=C(c1ccc(F)c(S(=O)(=O)N2CCOCC2)c1)N(CCc1ccccc1)Cc1ccccc1 | inactive
Cc1nc2ccccc2c(=O)n1CCCn1ccnc1 | inactive
N=c1c2c3c(sc2ncn1N)CCCCC3 | -39.8 (active)
COc1cc2nc(N3CCN(C(=O)[C@@H]4CCCO4)CC3)nc(N)c2cc1OC | -39.5 (active)
COc1nc(N=C(N)N)nc2c(C)cccc12 | -78.8 (active)
COc1ccccc1NC(=O)C1=C(C)Nc2nc3ccccc3n2C1c1cccs1 (stereo not drawn) | inactive
CC(C)CC(COCc1ccc(Cl)cc1)N1CCN(C(=O)c2ccc(C(F)(F)F)cc2)CCC1=O (stereo not drawn) | inactive
O=Cc1ccc(OCc2cn3ccccc3n2)cc1 | -38.8 (active)
COC(=O)c1sc(C(F)(F)F)c(-c2ccccc2)c1S(=O)(=O)N(C)C | inactive
Cc1cc2c(cc1C)[n+](C)cn2CC(O)COCC1CC=CCC1 (stereo not drawn) | -37.2 (active)
CC1(C)Cc2c(sc3nc4n(c(=N)c23)CCCCC4)CO1 | -42.5 (active)
COc1ccccc1NC(=O)CN(c1ccccc1OC)S(=O)(=O)c1ccccc1 | inactive
CN(C)c1ccnc(Nc2ccc(F)cc2)c1C#N | -45.1 (active)
O=C1c2ccccc2C(=O)c2c1cccc2N1CCN(CCO)CC1 | -73.9 (active)
CCOC(=O)c1cccnc1NC(=O)c1ccncc1 | -20.3 (active)
CN(C)c1cc(N)c2ccccc2n1 (tested in a mixture with another compound) | -62.3 (active)
